Measurements published in PubChem BioAssay (NCATS).
Inconclusive results are not listed. Calls of active or inactive are those of the source. Unless noted, the call rests on the fitted dose curve; in most records, active means well fitted curve in the direction sought with a large enough effect; inconclusive means small, poorly fitted or top-dose-only effect, or another doubt; inactive means no such curve, though single readings can be large; an effect the other way counts as inactive or inconclusive.

Experiments:
[1] = biological target: Glutaminase kidney isoform, mitochondrial (Homo sapiens) (UniProt O94925); test: qHTS for Inhibitors of Glutaminase (GLS): LOPAC Validation (AID 624146); further: nearly all actives have a fitted effect of over 60% in size; further: potency means the concentration at half of the fitted maximal effect
Outline: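 Read-out is an Amplex red fluorescence increase coupled through glutamate oxidase and HRP, measured before and after 30 min room-temperature incubation. hKGA is in 45 mM KH2PO4 (pH 8.2) with 0.02% Tween-20; glutamine added as 1mM solution.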

[2] = qHTS of Trypanosoma Brucei Inhibitors: LOPAC Validation (AID 624147); further: potency means the concentration at half of the fitted maximal effect
Outline: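 Activity of T. brucei pyruvate kinase was followed by Kinase-Glo Plus luminescence after the enzyme reacted 45 min at room temperature with 130 uM ADP (final) and substrate. Test compounds were added before ADP at multiple concentrations.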

[3] = biological target: Glucagon-like peptide 1 receptor (Homo sapiens) (UniProt P43220); test: qHTS of GLP-1 Receptor Agonists: LOPAC Validation (AID 624148);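 further: higher luminescence signal means agonism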
Outline: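 HEK293 cells stably co-expressing GLP-1R and a cAMP-responsive luciferase reporter, plated 12 hours before compound, then incubated 4-6 hr at 37 deg C. Luminescence read 12 min after detection reagent.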

[4] = qHTS of Nrf2 Activators: LOPAC Validation (AID 624149)
Outline: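 AREc32_Fluc cells, 1000/well in OPTI-MEM with 5% FBS, grown overnight, then exposed to compounds for 24 hr at 37 deg C, 5% CO2. ARE-driven firefly luciferase read by Steady-Glo luminescence after 30 min at RT.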

[5] = biological target: Luciferin 4-monooxygenase (Photinus pyralis) (UniProt P08659); test: Biochemical firefly luciferase enzyme assay for NPC (AID 624030);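 further: purified P. pyralis luciferase at 10 nM with luciferin and ATP substrate; series mostly up to about 59 µM; nearly all actives have a fitted effect of over 70% in size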
Outline: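 Purified P. pyralis luciferase at 10 nM in 50 mM Tris Acetate (final), luminescence read within 5 minutes of enzyme addition to compounds. Activity normalised to PTC124 versus DMSO; concentration-response curves classed by r2, magnitude and activity.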

[6] = S16 Schwann cell viability assay (CellTiter-Glo assay) (AID 624031);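 further: native untransfected S16 rat Schwann cells; series mostly up to about 58 µM; nearly all actives have a fitted effect of over 70% in size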
Outline: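 Counter-screen for cytotoxicity: parental S16 rat Schwann cells lacking the PMP22 reporters, treated 24 h with compound, viability from cellular ATP by CellTiter-Glo luminescence, normalized to DMSO (0%) and no-cell wells.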

[7] = S16 Schwann cell PMP22 intronic element firefly luciferase assay (AID 624032); further: series mostly up to about 58 µM; nearly all actives have a fitted effect of over 30% in size
Outline: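 Rat S16 Schwann cells stably carrying firefly luciferase driven by a PMP22 intronic element, in 10% FBS, treated 24 h at 37 C. ONE-Glo luminescence normalized to PTC124 control and DMSO (0%); curves classed by r2, magnitude and activity.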

[8] = S16 Schwann cell PMP22 intronic element beta-lactamase assay (AID 624044; calls by dose curve; further: nearly all actives have a fitted effect of over 15% in size)
Outline: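 Rat S16 Schwann cells with beta-Lac driven by a PMP22 intronic element, compound-treated 24 h at 37 °C. LiveBLAzer FRET B/G read: 460 nm normalized to potassium clavulanate vs DMSO; 535 nm FRET as viability; concentration-effect curves classified.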

[9] = biological target: Voltage-gated inwardly rectifying potassium channel KCNH2 (Homo sapiens) (UniProt Q12809); test: qHTS Assay for Small Molecule Inhibitors of the Human hERG Channel Activity (AID 588834);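 further: top concentration of the series differs between compounds; lower thallium flux fluorescence means stronger hERG block; nearly all actives have a fitted effect of over 50% in size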
Outline: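 Blockade is seen as reduced FluxOR thallium-flux fluorescence in U2OS cells expressing hERG from a BacMam construct, in Opti-MEM with 2% FCS. Concentration-response data fitted to the Hill equation for AC50.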

[10] = HTS Assay for Allosteric Antagonists of the Human D2 Dopamine Receptor: Hit Validation in HTRF (AID 624455); further: potency means the concentration at half of the fitted maximal effect;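 further: stable D1 dopamine receptor cell line scored for blocking the D1 response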
Outline: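 Hit validation in cells stably expressing the D1 dopamine receptor, run in HTRF format. Compounds were tested for their ability to inhibit the D1-mediated response.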

Measured: Potency

Glutaminase kidney isoform, mitochondrial (Homo sapiens), sequence (O94925 whole entry, looked up, canonical isoform): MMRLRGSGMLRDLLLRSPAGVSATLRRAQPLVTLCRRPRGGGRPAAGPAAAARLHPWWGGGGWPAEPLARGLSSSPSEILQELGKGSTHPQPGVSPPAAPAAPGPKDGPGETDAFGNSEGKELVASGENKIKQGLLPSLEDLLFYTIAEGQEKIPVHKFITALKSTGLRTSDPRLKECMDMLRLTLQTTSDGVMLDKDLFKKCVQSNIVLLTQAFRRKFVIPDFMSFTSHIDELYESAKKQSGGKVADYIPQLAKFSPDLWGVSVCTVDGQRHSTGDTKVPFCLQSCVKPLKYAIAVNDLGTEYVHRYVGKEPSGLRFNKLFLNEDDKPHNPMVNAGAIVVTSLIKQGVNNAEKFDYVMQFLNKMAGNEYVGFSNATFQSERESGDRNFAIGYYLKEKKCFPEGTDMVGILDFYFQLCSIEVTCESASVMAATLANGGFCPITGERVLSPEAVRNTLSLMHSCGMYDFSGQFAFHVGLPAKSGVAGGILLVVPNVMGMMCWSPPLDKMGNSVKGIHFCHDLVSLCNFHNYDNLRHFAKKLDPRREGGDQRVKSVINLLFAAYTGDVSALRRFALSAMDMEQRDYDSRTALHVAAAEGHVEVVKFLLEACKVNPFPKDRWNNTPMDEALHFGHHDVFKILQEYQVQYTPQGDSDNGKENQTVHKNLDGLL
Voltage-gated inwardly rectifying potassium channel KCNH2 (Homo sapiens), sequence (Q12809 whole entry, looked up): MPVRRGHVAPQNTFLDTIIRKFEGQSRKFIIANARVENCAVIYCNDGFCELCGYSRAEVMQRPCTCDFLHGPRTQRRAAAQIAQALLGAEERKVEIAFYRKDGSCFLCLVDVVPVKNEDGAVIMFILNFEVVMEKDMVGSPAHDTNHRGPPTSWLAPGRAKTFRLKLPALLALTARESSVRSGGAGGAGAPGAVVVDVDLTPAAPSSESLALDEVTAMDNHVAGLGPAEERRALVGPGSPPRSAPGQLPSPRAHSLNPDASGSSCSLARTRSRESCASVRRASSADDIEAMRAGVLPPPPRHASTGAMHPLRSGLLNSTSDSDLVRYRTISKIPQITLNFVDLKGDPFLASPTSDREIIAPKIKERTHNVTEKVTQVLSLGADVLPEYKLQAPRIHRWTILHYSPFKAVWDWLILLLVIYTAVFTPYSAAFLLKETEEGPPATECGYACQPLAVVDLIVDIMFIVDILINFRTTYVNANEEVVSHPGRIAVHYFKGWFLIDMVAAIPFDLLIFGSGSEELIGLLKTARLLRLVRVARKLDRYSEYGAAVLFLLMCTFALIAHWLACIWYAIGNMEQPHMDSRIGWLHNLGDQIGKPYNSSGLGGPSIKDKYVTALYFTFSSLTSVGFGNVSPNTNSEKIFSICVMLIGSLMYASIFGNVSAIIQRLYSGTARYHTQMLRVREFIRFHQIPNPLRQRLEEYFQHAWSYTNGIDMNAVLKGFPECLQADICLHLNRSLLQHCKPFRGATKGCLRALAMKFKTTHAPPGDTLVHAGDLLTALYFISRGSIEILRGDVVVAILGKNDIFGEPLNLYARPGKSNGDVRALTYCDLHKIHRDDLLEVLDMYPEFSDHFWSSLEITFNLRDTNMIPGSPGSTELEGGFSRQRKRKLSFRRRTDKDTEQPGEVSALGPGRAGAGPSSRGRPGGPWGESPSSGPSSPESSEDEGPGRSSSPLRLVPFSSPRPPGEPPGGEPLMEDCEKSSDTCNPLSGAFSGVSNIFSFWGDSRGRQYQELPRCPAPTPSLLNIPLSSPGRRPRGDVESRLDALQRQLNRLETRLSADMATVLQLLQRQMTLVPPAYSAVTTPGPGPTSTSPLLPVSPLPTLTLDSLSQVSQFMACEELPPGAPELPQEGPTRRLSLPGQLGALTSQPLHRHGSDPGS
Glucagon-like peptide 1 receptor (Homo sapiens), sequence (P43220 whole entry, looked up): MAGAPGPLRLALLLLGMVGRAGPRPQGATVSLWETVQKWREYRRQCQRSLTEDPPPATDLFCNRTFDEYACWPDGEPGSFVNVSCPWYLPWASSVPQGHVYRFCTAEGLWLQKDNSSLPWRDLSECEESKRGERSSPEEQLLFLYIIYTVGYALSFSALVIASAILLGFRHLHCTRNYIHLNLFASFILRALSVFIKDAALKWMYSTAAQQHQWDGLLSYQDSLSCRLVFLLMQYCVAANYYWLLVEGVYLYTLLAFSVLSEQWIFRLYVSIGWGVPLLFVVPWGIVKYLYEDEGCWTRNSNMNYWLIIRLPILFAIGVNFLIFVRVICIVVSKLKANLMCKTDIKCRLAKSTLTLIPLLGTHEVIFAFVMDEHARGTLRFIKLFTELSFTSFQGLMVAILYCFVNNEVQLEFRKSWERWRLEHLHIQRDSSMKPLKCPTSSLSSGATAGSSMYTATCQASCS
Luciferin 4-monooxygenase (Photinus pyralis), sequence (P08659 whole entry, looked up): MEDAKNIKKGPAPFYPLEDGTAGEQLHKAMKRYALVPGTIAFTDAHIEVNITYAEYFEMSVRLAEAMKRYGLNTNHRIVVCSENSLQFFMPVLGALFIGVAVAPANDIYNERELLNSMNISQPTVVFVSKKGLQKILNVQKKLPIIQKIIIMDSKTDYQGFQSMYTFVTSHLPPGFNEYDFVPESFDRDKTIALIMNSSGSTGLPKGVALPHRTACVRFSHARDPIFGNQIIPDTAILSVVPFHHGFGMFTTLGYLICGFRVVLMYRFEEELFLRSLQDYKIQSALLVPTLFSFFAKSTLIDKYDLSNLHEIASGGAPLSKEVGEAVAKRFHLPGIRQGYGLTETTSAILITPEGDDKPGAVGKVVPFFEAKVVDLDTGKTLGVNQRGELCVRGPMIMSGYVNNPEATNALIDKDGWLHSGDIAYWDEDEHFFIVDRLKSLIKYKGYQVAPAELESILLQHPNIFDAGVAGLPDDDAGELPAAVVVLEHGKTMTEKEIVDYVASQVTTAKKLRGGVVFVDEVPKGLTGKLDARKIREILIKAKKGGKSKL

COc1cc(CNC(=O)CCCCCCC(C)C)ccc1O
inactive: [2] | [3] | [4]
active: [1] 3.16 µM

c1ccc(C2CN3CCSC3=N2)cc1 (centres undefined)
not listed: [9] | [10]
inactive: all other assays above

C=CCN1CCc2cc(O)c(O)cc2C(c2ccccc2)C1 (centres undefined)
inactive: [1] | [2] | [3]

NC/C=C\C(=O)O
inactive: [9] | [2] | [3] | [10]

CC(O)C(O)[C@H]1CNc2nc(N)[nH]c(=O)c2N1 (some centres undefined)
not listed: [9]
inactive: all other assays above

Nc1nc2c(nc(Br)n2C2OC3COP(=O)(O)O[C@@H]3C2O)c(=O)[nH]1 (some centres undefined)
inactive: [1] | [2] | [3] | [4]

O=c1cc(-c2ccccc2F)[nH]c2cc3c(cc12)OCO3
inactive: [1] | [2] | [3] | [4] | [10]

O=C(O)c1ccccc1Nc1cccc(OCc2ccc3ccccc3n2)c1
inactive: [9] | [2] | [3] | [4] | [10]

O=C(N[C@@H](Cc1ccccc1)C(=O)CCl)OCc1ccccc1
inactive: [1] | [2] | [3] | [4]

CCc1ccc2c(-c3cccc(Cl)c3)nc(=O)n(CC)c2n1
inactive: [1] | [2] | [3] | [4]

O=c1[nH]ccc2c(O)cccc12
inactive: [9] | [2] | [3] | [4] | [10]

N[C@@H](Cc1c[nH]c2ccccc12)C(=O)O
inactive: [9] | [2] | [3] | [4] | [10]

CSc1nc(N)c2ncn([C@@H]3O[C@H](COP(=O)(O)OP(=O)(O)O)C(O)[C@H]3O)c2n1 (some centres undefined)
inactive: [1] | [2] | [3] | [4]

c1ccc2c(c1)CCC[C@H]2Nc1nc2ccccc2[nH]1
inactive: [1] | [2] | [3] | [4] | [10]

CC(=O)N[C@@H](Cc1c[nH]c2ccccc12)C(=O)OCc1cc(C(F)(F)F)cc(C(F)(F)F)c1
inactive: [1] | [2] | [3] | [4] | [10]

NC(Cc1cccc(-c2ccccc2CP(=O)(O)O)c1)C(=O)O (centres undefined)
inactive: [1] | [2] | [3] | [4] | [10]

CC(C)(CO)Cc1cc(C(C)(C)C)c(O)c(C(C)(C)C)c1
inactive: [2] | [3] | [4] | [10]
active: [1] 1.78 µM

O=C(O)C1=CCCN(CCON=C(c2ccccc2)c2ccccc2)C1
inactive: [1] | [2] | [3] | [4] | [10]

O=c1ccc2c(OCCCCc3ccccc3)c3ccoc3cc2o1
inactive: [1] | [2] | [3] | [4] | [10]

O=C(O)CCC/C=C\C[C@@H]1[C@@H](/C=C/[C@H](O)C2Cc3ccccc3C2)[C@@H](F)C[C@@H]1O
inactive: [1] | [2] | [3] | [4] | [10]

CCCCCCCCCCC(C)(C)C(=O)Nc1c(OC)cc(OC)cc1OC
inactive: [1] | [2] | [3] | [4] | [10]

Cc1cc(Cn2cnc3c2C[C@@H](C(=O)O)N(C(=O)C(c2ccccc2)c2ccccc2)C3)ccc1N
inactive: [1] | [2] | [3] | [4] | [10]

CC(/C=C/c1cccc(Oc2ccc(F)cc2)c1)N(O)C(N)=O (centres undefined)
active: [1] 1.78 µM
inactive: [2] | [3] | [4] | [10]

CN1CC(O)C(O)C(O)C1CO (centres undefined)
inactive: [1] | [2] | [3] | [4] | [10]

NC(=O)CNCCC(c1ccccc1)c1ccccc1
inactive: [1] | [2] | [3] | [4] | [10]

N=S(=O)(O)Cc1noc2ccccc12
inactive: [1] | [2] | [3] | [4] | [10]

Brc1c(Br)c(Br)c2[nH]cnc2c1Br
inactive: [1] | [2] | [3] | [4] | [10]

CC(C)[C@@H]1CC[C@@H](C)C[C@@H]1P(=O)(c1ccccc1)c1ccccc1
inactive: [1] | [2] | [3] | [4] | [10]

CCCCOc1cc(CC2CNC(=O)N2)ccc1OC (centres undefined)
inactive: [1] | [2] | [3] | [4] | [10]

CC(=O)O[C@H]1Cc2ccccc2N(C(N)=O)c2ccccc21
inactive: [1] | [2] | [3] | [4] | [10]

O=C1Nc2ccc(I)cc2/C1=C/c1cc(Br)c(O)c(Br)c1
inactive: [1] | [2] | [3] | [4] | [10]

NCCNS(=O)(=O)c1cccc2c(Cl)cccc12
inactive: [1] | [2] | [3] | [4] | [10]

O=c1onc2n1-c1cc(Br)ccc1OC2
inactive: [1] | [2] | [3] | [4] | [10]

CCCCCC[C@@H]([C@@H](C)O)n1cnc2c(N)ncnc21
inactive: [1] | [2] | [3] | [4] | [10]

C[C@]12C=CC(=O)C=C1CC[C@@H]1C2=CC[C@]2(C)[C@@H](C(=O)CN3CCN(c4cc(N5CCCC5)nc(N5CCCC5)n4)CC3)CC[C@@H]12
inactive: [1] | [2] | [3] | [4] | [10]

O=c1[nH]c(=S)[nH]c(-c2ccccc2)c1Cc1c(O)ccc2ccccc12
inactive: [2] | [3] | [4] | [10]
active: [1] 8.91 µM

NCC(O)C1CCCCCCC1 (centres undefined)
inactive: [1] | [2] | [3] | [4] | [10]

S=C(S)N1CCCC1
inactive: [3] | [4] | [10]
active: [1] 12.6 µM | [2] 23.9 µM

C=C1C[C@@]23CC[C@H]4[C@@](C)(CCC[C@@]4(C)C(=O)O)[C@@H]2CC[C@]1(O)C3
inactive: [1] | [2] | [3] | [4] | [10]

c1ccc(C(NCCNC(c2ccccc2)c2ccccc2)c2ccccc2)cc1
inactive: [1] | [2] | [3] | [4] | [10]

CC(C)(C)c1ccc(/C=C/C(=O)Nc2ccc3c(c2)OCCO3)cc1
inactive: [1] | [2] | [3] | [4] | [10]

CC[C@H](NC(=O)c1c(C)c(-c2ccccc2)nc2ccccc12)c1ccccc1
inactive: [1] | [2] | [3] | [4] | [10]

C=CCNc1ncnc2ccc(Br)cc12
inactive: [1] | [2] | [3] | [4] | [10]

CN(CC[C@@H](Oc1ccc(C(F)(F)F)cc1)c1ccccc1)CC(=O)O
inactive: [1] | [2] | [3] | [4] | [10]

CCN(c1nc(N)c(C(=O)N=C(N)N)nc1Cl)C(C)C
inactive: [1] | [2] | [3] | [4] | [10]

NC1(C(=O)O)CC1
inactive: [1] | [2] | [3] | [4] | [10]

O[Si](CCCN1CCCCC1)(c1ccc(F)cc1)C1CCCCC1 (centres undefined)
inactive: [1] | [2] | [3] | [4] | [10]

Nc1ncnc2c1nc(Br)n2C1OC2COP(=O)(O)O[C@@H]2C1O (some centres undefined)
inactive: [1] | [2] | [3] | [4]
active: [10] 11.6 µM

Oc1ccc(/C=C/c2ccc(/C=C/c3ccc(O)cc3)c(Br)c2)cc1
inactive: [2] | [3] | [4] | [10]
active: [1] 7.08 µM

CC(=O)SC1CC2=CC(=O)CC[C@]2(C)C2CC[C@@]3(C)C(CC[C@@]34CCC(=O)O4)C12 (some centres undefined)
inactive: [1] | [2] | [3] | [4] | [10]

CNCCc1cnc(CCC(c2ccccc2)c2ccccc2)[nH]1
inactive: [1] | [2] | [3] | [4] | [10]

OC1(c2ccc(Cl)cc2)CCN(Cc2c[nH]c3ccccc23)CC1
inactive: [1] | [2] | [3] | [4] | [10]

COc1ccc(CCn2nnnc2C2(c3ccc(C)cc3)CC2)cc1
inactive: [1] | [2] | [3] | [10]

C[C@@H](NCCc1ccc(O)cc1)[C@@H](O)c1ccc(O)cc1
inactive: [2] | [4] | [10]

N=C(N)c1ccccc1
inactive: [1] | [2] | [3] | [4] | [10]

CC[n+]1c(/C=C/C=C2/N(C)c3ccccc3C2(C)C)sc2ccccc21
inactive: [3] | [4] | [10]
active: [1] 11.2 µM

N#Cc1cc([N+](=O)[O-])c2sc(C(N)=O)[n+]([O-])c2c1
inactive: [2] | [3] | [4] | [10]

Nc1nc2c(cnn2CCc2ccccc2)c2nc(-c3ccco3)nn12
inactive: [1] | [2] | [3] | [10]

C[C@H](O)C(=O)C1=Nc2c(nc(N)[nH]c2=O)NC1
inactive: [2] | [3] | [4] | [10]

Cn1cc(C(=O)OCC2CCN(CCNS(C)(=O)=O)CC2)c2ccccc21
inactive: [1] | [2] | [3] | [10]

COC(=O)[C@H](NC(=O)c1cc(-c2ccccc2)nc2ccccc12)c1ccccc1
inactive: [1] | [2] | [4]
